{"source": "PubChem BioAssay (NCATS)", "note": "Results filed as inconclusive are left out. Values without a mark were called inactive. The source made the active and inactive calls. Calls follow the shape of the dose curve; as a rule, active = well fitted inhibition curve with a large enough effect; inconclusive = small, poorly fitted or top-dose-only effect; inactive = flat fitted curve, though single readings scatter.", "data": [{"system": "MCC-26", "assay": "qHTS assay to identify novel small-molecules to repurpose for Merkel cell carcinoma treatment (AID 1296009); also: nearly all actives have a fitted effect of over 60% in size; also: potency is read from the fitted curve at half-maximal effect; as to activity change, negative = cytotoxicity: % is scaled to controls: 0 for no effect and ±100 for the full control effect", "conditions": "MCC and control cell lines, CellTiter-Glo viability, 72 h; series mostly up to 46 µM; activity change, negative = cytotoxicity: at the top concentration", "source_text": "MCC is a rare and aggressive neuroendocrine skin cancer with limited treatment options. Approximately 80% of MCCs have the Merkel cell polyomavirus (MCPyV) DNA integrated into the host genome (virus-positive: VP-MCC) and viral oncogenes drive oncogenesis. The remaining MCCs are virus-negative (VN-MCC) and are caused by UV mutagenesis. To identify novel treatments for VP-MCC and/or VN-MCC we screened three VP-MCC cell lines (WAGA, MKL-1, MKL-2), three VN-MCC cell lines (MCC-13, MCC-26, UISO), and four immortalized, non-transformed control cell lines (HaCaT, HEK293T, CRL7250, NIH-3T3) against ~2,400 compounds in the NCGC Pharmaceutical Collection (NPC) and ~1,900 compounds in the Mechanism Interrogation PlatE (MiPE). Using cell viability as a readout (CellTiter-Glo assay) we found both overlapping and distinct drugs that can be repurposed for the treatment of VP-MCC and VN-MCC.\nA high-throughput screen was conducted in 1536-well white flat bottom plates (Corning) on a Kalypsys robotic system. Cell lines WAGA, MKL-1, MKL-2, MCC-13, MCC-26, UISO, HaCaT, HEK293T, CRL7250, and NIH-3T3 were screened against 2 small molecule annotated drug libraries NPC and MIPE in dose response (8 and 11 pt. respectively) measuring cell viability after 72 hours of incubation. […] A 1,536 pintool (Kalypsys) was used to transfer 23 nL of compound in DMSO to the 1,536-well assay plates. After 72 hr incubation at 37 degree celsius, 2.5 uL of CellTiter-Glo (Promega) was dispensed into each well using a BiorapTR. Plates were incubated at room temperature for 10 min, transferred to a ViewLux (PerkinElmer) and the luminescence was recorded using an exposure time of 2 seconds. Relative luminescence units (RLUs) were normalized to in-plate controls (no cells as a positive (cytotoxicity) control, DMSO as negative control) and the normalized data was processed using NCATS in-house software.", "units": {"activity change, negative = cytotoxicity": "%"}, "values": [{"compound": "CN(C)CCOC(=O)C(c1ccccc1)C1(O)CCCC1", "note": "(stereo not given)", "activity change, negative = cytotoxicity": -0.175}, {"compound": "CC(C)(C)NC[C@H](O)COc1cccc2c1CCCC2=O", "activity change, negative = cytotoxicity": -13.7}, {"compound": "Cc1cc(NS(=O)(=O)c2ccc(N)cc2)nc(C)n1", "activity change, negative = cytotoxicity": 8.03}, {"compound": "COc1cc(C(=S)N2CCOCC2)ccc1O", "activity change, negative = cytotoxicity": -12.5}, {"compound": "N#CCC(=O)NN", "activity change, negative = cytotoxicity": 9.51}, {"compound": "C#C[C@]1(OC(C)=O)CC[C@H]2[C@@H]3CCC4=C/C(=N/O)CC[C@@H]4[C@H]3CC[C@@]21CC", "activity change, negative = cytotoxicity": -14.8}, {"compound": "Cc1cccc(C)c1NC(=O)CN1CCCCCC1", "activity change, negative = cytotoxicity": 9.22}, {"compound": "CCCc1ncc(C[n+]2ccccc2C)c(N)n1", "activity change, negative = cytotoxicity": 2.92}, {"compound": "CN(C)C(=O)Nc1ccc(Cl)c(Cl)c1", "activity change, negative = cytotoxicity": -6.31}, {"compound": "COc1ccc(S(=O)(=O)N2c3ccc(Cl)cc3[C@@](O)(c3ccccc3Cl)[C@H]2C(=O)N2CCC[C@@H]2C(N)=O)cc1OC", "activity change, negative = cytotoxicity": -6.96}, {"compound": "NC(=O)c1ccccc1O", "activity change, negative = cytotoxicity": -8.92}, {"compound": "CCCCCCCCCCCCCCC[C@H](O)[C@@H](N)CO", "activity change, negative = cytotoxicity": -2.25}, {"compound": "CNCCc1ccccn1", "activity change, negative = cytotoxicity": 19.4}, {"compound": "C[N+]1(C)CCC(=C(c2ccccc2)c2ccccc2)CC1", "activity change, negative = cytotoxicity": -12.7}, {"compound": "C[C@@]12C(=O)OC(=O)[C@]1(C)C1CCC2O1", "Potency": "4.22 µM (active)"}, {"compound": "O=C(c1ccc(F)cc1)C1CCN(CCn2c(=S)[nH]c3ccccc3c2=O)CC1", "activity change, negative = cytotoxicity": -3.13}, {"compound": "O=S(c1cc(Cl)cc(Cl)c1O)c1cc(Cl)cc(Cl)c1O", "activity change, negative = cytotoxicity": 10.1}, {"compound": "C/C=C/c1ccc(O)c(OC)c1", "activity change, negative = cytotoxicity": -1.33}, {"compound": "CCCN(CCc1cccs1)[C@H]1CCc2c(O)cccc2C1", "activity change, negative = cytotoxicity": 1.88}, {"compound": "CCCCNc1ccc(C(=O)OCCOCCOCCOCCOCCOCCOCCOCCOCCOC)cc1", "activity change, negative = cytotoxicity": -10.3}, {"compound": "CN(C)CCC[C@@]1(c2ccc(F)cc2)OCc2cc(C#N)ccc21", "activity change, negative = cytotoxicity": -4.15}, {"compound": "CN1CCC(OC(c2ccccc2)c2ccccc2)CC1", "activity change, negative = cytotoxicity": -1.63}, {"compound": "Nc1ccc(S(=O)(=O)NCc2ccccc2)cc1", "activity change, negative = cytotoxicity": -11}, {"compound": "O=C1C(CCS(=O)c2ccccc2)C(=O)N(c2ccccc2)N1c1ccccc1", "note": "(stereo not given)", "activity change, negative = cytotoxicity": 2.11}, {"compound": "N/C(=N\\N=C\\c1ccc(Cl)cc1)N/N=C/c1ccc(Cl)cc1", "activity change, negative = cytotoxicity": -13}, {"compound": "O=C(O)c1ccc(S(=O)(=O)N(Cl)Cl)cc1", "activity change, negative = cytotoxicity": -2.94}, {"compound": "CC(=O)Nc1ccc(S(=O)(=O)Nc2ccc([N+](=O)[O-])cc2)cc1", "activity change, negative = cytotoxicity": -4.46}, {"compound": "COc1cc(NS(=O)(=O)c2ccc(N)cc2)ncn1", "activity change, negative = cytotoxicity": 3.8}, {"compound": "CCc1ccc(C(=O)C(C)CN2CCCCC2)cc1", "note": "(stereo not given)", "activity change, negative = cytotoxicity": -16.7}, {"compound": "CCN(CC)CCNC(=O)COc1ccc(OC)cc1", "activity change, negative = cytotoxicity": -12.5}, {"compound": "CCOCCn1c(N2CCCN(C)CC2)nc2ccccc21", "activity change, negative = cytotoxicity": -17.8}, {"compound": "CC(=O)O[C@]1(C(C)=O)CC[C@H]2[C@@H]3C=C(C)C4=CC(=O)CC[C@]4(C)[C@H]3CC[C@@]21C", "activity change, negative = cytotoxicity": 3.78}, {"compound": "CCCCC(CC)COC(=O)c1ccc(N(C)C)cc1", "note": "(stereo not given)", "activity change, negative = cytotoxicity": 6.89}, {"compound": "NS(=O)(=O)c1ccc(Cl)c(S(N)(=O)=O)c1", "activity change, negative = cytotoxicity": -11.4}, {"compound": "CCOC(=O)C(C#N)=C(c1ccccc1)c1ccccc1", "activity change, negative = cytotoxicity": -6.95}, {"compound": "Cn1c(=O)c2[nH]c(Br)nc2n(C)c1=O", "activity change, negative = cytotoxicity": 7.02}, {"compound": "C#C[C@]1(O)CC[C@H]2[C@@H]3CCC4=CC(=O)CC[C@@H]4[C@H]3CC[C@@]21CC", "activity change, negative = cytotoxicity": -4.39}, {"compound": "O=C(CN1CCN(Cc2ccc3c(c2)OCO3)CC1)N1c2ccccc2Sc2ccccc21", "activity change, negative = cytotoxicity": 1.59}, {"compound": "CCOC(=O)c1c(N)sc2c1CCN(Cc1ccccc1)C2", "activity change, negative = cytotoxicity": -12.3}, {"compound": "CCc1oc2ccccc2c1C(=O)c1cc(I)c(O)c(I)c1", "activity change, negative = cytotoxicity": -5.35}]}]}
